Experimental findings from PubChem BioAssay (NCI) are described below.

The nature of experiment [1]: NCI Yeast Anticancer Drug Screen. Data for the rad50 strain (AID 155).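 Also: 0% = growth of vehicle-only cultures of the same strain.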 Conditions: S. cerevisiae rad50 strain growth inhibition; at 50.0 µM; active compounds read high. The procedure, abridged:
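Genetically altered yeast (DNA repair pathway); compound treatment; growth inhibition vs vehicle ctrl.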

A short description of experiment [2]: NCI Yeast Anticancer Drug Screen. Data for the mec2-1 strain (AID 157). Conditions: S. cerevisiae mec2-1 strain, at 50.0 µM, active compounds read high. The method in brief: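 Yeast mec2-1 mutant treated with compound. Readout: growth inhibition vs vehicle controls.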
A short description of experiment [3]: NCI Yeast Anticancer Drug Screen. Data for the sgs1 mgt1 strain (AID 161).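 Also: 0% = growth of cultures given vehicle only.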 Conditions: S. cerevisiae sgs1 mgt1 strain, at 50.0 µM, active compounds read high. The procedure, abridged:
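Mutant yeast exposed to compound; growth scored against vehicle-only wells.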

Experiment [4] is described as follows: NCI Yeast Anticancer Drug Screen. Data for the cln2 rad14 strain (AID 165).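 Also: 0% = growth equal to vehicle treated cultures.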 Conditions: S. cerevisiae cln2 rad14 strain, at 50.0 µM, active compounds read high. The method in brief: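 cln2 rad14 yeast strain; compound exposure; growth inhibition read vs vehicle controls.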
A short description of experiment [5]: NCI Yeast Anticancer Drug Screen. Data for the bub3 strain (AID 167). Conditions: S. cerevisiae bub3 mutant strain, at 50.0 µM, active compounds read high. The procedure, abridged: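 Yeast carrying a defined mutation is treated with each compound, and growth is compared with that of vehicle-exposed cells to give inhibition.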
Experiment [6] in a line: NCI Yeast Anticancer Drug Screen. Data for the mlh1 rad18 strain (AID 175). Conditions: S. cerevisiae mlh1 rad18 strain growth inhibition; at 50.0 µM; active compounds read high. The procedure, abridged: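 Yeast w/ defined DNA-repair lesions; compound exposure; growth vs vehicle controls → % inhibition.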

This is part of a sample that, as a whole, favours compounds with a hit. Of some 79,000 tested, about 15% had one in any assay. Unmarked numbers belong to inactive results. Calls of active or inactive are those of the source. Rule as the data show it: active = growth inhibition above about 70%; inactive = the rest.

In the case of `S=C1CC(c2ccccc2)Sc2cc(Cl)ccc2N1` (centres undefined), the growth inhibition in experiment [1] is -15.5%; in experiment [2], -4.35%; in experiment [3], 4.9%; in experiment [4] it was 15.6%; in experiment [5] it was -2.45%; in experiment [6], -2.95%.

On to `CCOC(=O)C1CCCCC1NC1CCCCC1C(=O)OCC` (centres undefined), for which the growth inhibition in experiment [1] is 4.65%; in experiment [2], -2.35%; in experiment [3], -22.9%; in experiment [4], -14.2%; in experiment [5], -16.2%; in experiment [6], 8.9%.

Regarding `COC(=O)c1cc(-c2cccnc2)[nH]c(=O)c1C#N`, the growth inhibition is -5.4% in experiment [1]; -36.6% in experiment [2]; -39.9% in experiment [3]; -15.7% in experiment [4]; -9.7% in experiment [5]; -14.2% in experiment [6].

Regarding `CC(C)(C)N1COCC(COc2ccc(Cl)cc2)OC1` (centres undefined), the growth inhibition was -13.3% in experiment [1]; -3.5% in experiment [2]; 4.95% in experiment [3]; 11.4% in experiment [4]; -16.1% in experiment [5]; 24.8% in experiment [6].

`COC(=O)C1(OC(=O)Sc2ccccc2)CCN(C)CC1`: the growth inhibition in experiment [1] was -19.8%; in experiment [2], -5.95%; in experiment [3] it was -7.15%; in experiment [4], 15.4%; in experiment [5] it was -7.55%; in experiment [6] it was -25.1%.

For the compound `NS(=O)(=O)c1cccc([N+](=O)[O-])c1`, the growth inhibition in experiment [1] is 21.1%; in experiment [2], 5%; in experiment [3], 6.7%; in experiment [4], 5.95%; in experiment [5] it was -2.5%; in experiment [6], -13.1%.

As for `CNc1ccc([N+](=O)[O-])cc1C(=O)OC`, the growth inhibition is 8% in experiment [1]; -6.1% in experiment [2]; -8.55% in experiment [3]; -46.2% in experiment [4]; -22.9% in experiment [5]; 22.9% in experiment [6].

For `OCC1SC(O)C(O)C(O)C1O` (centres undefined), the growth inhibition in experiment [1] is 28.2%; in experiment [2], -5.55%; in experiment [3] it was 11.8%; in experiment [4], 10.7%; in experiment [5], 25.1%; in experiment [6], 19.6%.

As to `CNC(=O)C1CCCN1C(=O)C(Cl)Cl` (centres undefined), the growth inhibition in experiment [1] is -1.95%; in experiment [2] it was -10.6%; in experiment [3], 0.9%; in experiment [4], -21.9%; in experiment [5], -10.8%; in experiment [6], 14.2%.

As for `CC(C)(O)CCC(O)C(C)(O)C1CCC2(O)C3=CC(=O)C4(O)CC(O)C(O)CC4(C)C3CCC12C` (centres undefined) (tested in a mixture with another compound), the growth inhibition in experiment [1] was -5.3%; in experiment [2], -17.9%; in experiment [3] it was 6.15%; in experiment [4], -12.2%; in experiment [5] it was -17.4%; in experiment [6] it was -47.7%.

Consider `CN(C)c1nc(Cl)cc2nc(Cl)cn12`, for which the growth inhibition is 0.25% in experiment [1]; 5.7% in experiment [2]; 2.5% in experiment [3]; -0.35% in experiment [4]; -8.15% in experiment [5]; 0.5% in experiment [6].

As for `O=C(Nc1cccc2ccccc12)Oc1ccc(Br)cc1Br`, the growth inhibition in experiment [1] is 84.1% (active); in experiment [2], 71.2% (active); in experiment [3], 93.3% (active); in experiment [4] it was 30.2%; in experiment [5] it was 54.1%; in experiment [6], 92.7% (active).

As for `N#C/C(=C/N1CCNC1=S)C(N)=O`, the growth inhibition in experiment [1] was 4.95%; in experiment [2], 5%; in experiment [3], 9.5%; in experiment [4], 23.9%; in experiment [5] it was -2.8%; in experiment [6], 12.4%.

As to `O=C(Nc1ccc(Cl)c(Cl)c1)C(=O)C(C(=O)c1ccccc1-c1ccccc1)C1OC(=O)c2ccccc21` (centres undefined), the growth inhibition was 20.2% in experiment [1]; -0.45% in experiment [2]; 5.85% in experiment [3]; -50.5% in experiment [4]; 4.85% in experiment [5]; -8.9% in experiment [6].

Consider `c1ccc(-c2cc3c4ccccc4ccn3c2)cc1`, for which the growth inhibition was 15.2% in experiment [1]; 10.2% in experiment [2]; 20.2% in experiment [3]; 3.65% in experiment [4]; -2.95% in experiment [5]; -5.95% in experiment [6].

For the compound `Cc1ccc(S(=O)(=O)Oc2cc(-c3ccccc3)nc3ccccc23)cc1`, the growth inhibition in experiment [1] is 5.35%; in experiment [2] it was -7.25%; in experiment [3] it was 2.95%; in experiment [4] it was 11.7%; in experiment [5] it was 27.6%; in experiment [6] it was 9.85%.

On to `CN(C)CCOC(=O)Nc1ccccc1C(F)(F)F`, for which the growth inhibition in experiment [1] is 16.1%; in experiment [2] it was -8.1%; in experiment [3], 17.1%; in experiment [4], 21.8%; in experiment [5], 19.8%; in experiment [6], 12.2%.

`O=C(/C=C/c1ccco1)c1ccc(NCc2nc3ccccc3[nH]2)cc1`: the growth inhibition in experiment [1] is 40.2%; in experiment [2] it was -7%; in experiment [3], 41.5%; in experiment [4], 33.9%; in experiment [5] it was 13.8%; in experiment [6] it was 25.8%.

As for `O/N=C1\CC2(N3CCOCC3)CCC1(Cc1ccccc1)CC2`, the growth inhibition in experiment [1] is 36%; in experiment [2], 52.6%; in experiment [3] it was 60.2%; in experiment [4], 55.6%; in experiment [5], 38.8%; in experiment [6], 49.4%.
